Source: PubChem BioAssay (NCI)
About 83,000 compounds went through this panel and 20% of them were active in at least one assay; those are over-represented in the sample as a whole.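 Cells were grown in 96-well plates and exposed to the test compound at a single concentration for 48 hours; results are reported as percent growth, with values below 10 considered active.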 Values without a mark were called inactive. Active and inactive are the calls of the source.

The molecules below were run on BT-549 breast (assay: NCI-60 one-dose screen, 48 h (100 = growth as untreated, 0 = no growth, -100 = all killed)). Details: 10 µM unless noted.

Row | Structure (SMILES) | growth
1 | N/C(=N\OC(=O)CSc1nc2ccccc2s1)c1ccc2ccccc2c1 | 100%
2 | Nc1nc(-c2cccc([N+](=O)[O-])c2)c(N=Nc2cccc(Cl)c2)s1 | 48.7%
3 | CC[C@@](C)(NC(=O)C(C)(C)NC(=O)[C@@H](NC(=O)[C@@H]1CCCN1C(=O)C(C)(C)NC(=O)[C@H](CC(C)C)NC(=O)CNC(=O)C(C)(C)NC(=O)[C@@H](NC(=O)C(C)(C)NC(=O)[C@H](CCC(N)=O)NC(=O)[C@H](C)NC(=O)C(C)(C)NC(=O)[C@H](C)NC(=O)C(C)(C)NC(=O)[C@@H]1CCCN1C(=O)C(C)(C)NC(C)=O)C(C)C)C(C)C)C(=O)N[C@@H](CCC(N)=O)C(=O)N[C@@H](CCC(N)=O)C(=O)N[C@H](CO)Cc1ccccc1 | -50.2% [4.25 µM] (active)
4 | COc1ccc(-c2nn(-c3ccccc3)cc2/C=C/C(=O)c2ccc(NC(=O)CCCCCCC(=O)NO)cc2)cc1 | 105%
5 | Nc1ccc(-c2nnc(SCc3ccc(O)c4ncccc34)o2)cc1 | -11.7% (active)
6 | O=C1Nc2ccc(Cl)cc2/C1=C/c1ccc(OCc2ccc(Br)cc2F)cc1 | 129%
7 | C=C1C(=O)O[C@@H]2/C=C(/C)C3=CC(=O)[C@@](C)(C[C@H](OC(=O)/C(C)=C\C)[C@@H]12)O3 | 27.9%
8 | O=C(CCCCCCN1CC(=O)N2[C@@H](c3cccc(Cl)c3)c3[nH]c4ccccc4c3C[C@H]2C1=O)NO | 82.7%
9 | CS(=O)(=O)c1ccc(-c2nn(-c3ccccc3)cc2/C=N/NC(=O)c2ccncc2)cc1 | 97.1%
10 | CC(C)=CCc1c2c(c(O)c3c1O[C@]14C(=C[C@@H]5C[C@H]1C(C)(C)O[C@@]4(C/C=C(/C)C(=O)O)C5=O)C3=O)CC(O)C(C)(C)O2 (some centres not stated) | -14.3% (active)
11 | C=C(C)C(=O)O[C@H]1C[C@@]2(C)OC(=CC2=O)/C(CO)=C\[C@H]2OC(=O)C(=C)[C@H]12 | -7.7% (active)
12 | COc1ccc(-c2nnc(SCc3ccc(O)c4ncccc34)o2)cc1 | 35.7%
13 | Nc1ccc(-c2nnc(SCc3ccc(O)c4ncccc34)n2-c2ccccc2)cc1 | 18.5%
14 | CC(C)N=C(N/C(N)=N/c1nc2ccccc2s1)NC(C)C | 70%
15 | CN1CCN(Cc2ccc(NC(=O)c3cncc(C#Cc4cnc5ccc(NC6CCOCC6)nn45)c3)cc2C(F)(F)F)CC1 | -94.4% (active)
16 | COc1cc(/C=C/C(=O)c2ccc(NC(=O)CSc3nnc(-c4ccc5nc(-c6ccccc6)[nH]c5c4)o3)cc2)cc(OC)c1OC | 81.6%
17 | CC(=O)c1ccc(NC(=O)COc2ccc(C3SCC(=O)N3c3ccc(Br)cc3)cc2)cc1 (configuration not stated) | 95.7%
18 | COc1ccc(Cn2cc3c(c2-c2ccccc2)CCCc2cnoc2-3)cc1 | 77.3%
19 | O=C(CSc1ccc(-c2nc3ccccc3[nH]2)cn1)N1CCN(c2ccccc2F)CC1 | 27.8%

Each molecule was assayed on MDA-MB-435 melanoma in the same assay as above. Details: 10 µM unless noted.

Row | Structure (SMILES) | growth
20 | Cc1ccc(NC(=O)c2ccc(CN3CCN(C)CC3)c(C(F)(F)F)c2)cc1Oc1ccc(-c2[nH]nc3ncnc(N)c23)cc1 | 71.5%
21 | COc1ccc([C@H]2c3[nH]c4ccccc4c3C[C@@H]3C(=O)N(C4CCN(Cc5ccccc5)CC4)CC(=O)N23)c(OC)c1 | 83.3%
22 | IP(CCCSc1n(Cc2ccc3ccccc3c2)c(-c2ccccc2)c(-c2ccccc2)[n+]1Cc1ccc2ccccc2c1)(c1ccccc1)(c1ccccc1)c1ccccc1 | 14.9%
23 | O=C1NC(=O)c2c1c1c3ccccc3ccc1c1[nH]c3ccccc3c21 | 9.08% (active)
24 | COc1cc(/C=N/n2cnc3oc(-c4ccccc4)cc3c2=N)cc(CN2CCN(C)CC2)c1O | 98.6%
25 | COC1=C(c2ccccc2)C(=O)C(OC)=C(c2ccccc2)C1=O | 93.7%
26 | Cc1ccc(-c2csc(N/N=C/c3nc4ccccc4n3C3CC3)n2)cc1 | 92.4%
27 | CN1CCN(c2nc(-c3csc(-c4ccncc4)n3)cc3ccccc23)CC1 | 56.2%
28 | CN1C(=O)N(C)C2C1NN=c1s/c(=C\c3ccccn3)c(=O)n12 (configuration not stated) | 88.5%
29 | CC(C)SC1=NC(=C(C(=N1)NC2=ClC=CC=C2)C#N)C3=CC=CC=C3 | 62.3%
30 | CC(=O)NC(C)(C)C(=O)N[C@@H](C)C(=O)NC(C)(C)C(=O)N[C@@H](C)C(=O)NC(C)(C)C(=O)N[C@@H](C)C(=O)N[C@@H](CCC(N)=O)C(=O)NC(C)(C)C(=O)N[C@H](C(=O)NC(C)(C)C(=O)NCC(=O)N[C@@H](CC(C)C)C(=O)NC(C)(C)C(=O)N1CCC[C@H]1C(=O)N[C@H](C(=O)NC(C)(C)C(=O)NC(C)(C)C(=O)N[C@@H](CCC(N)=O)C(=O)N[C@@H](CCC(N)=O)C(=O)N[C@H](CO)CC1CCCCC1)C(C)C)C(C)C | 9.46% [5 µM] (active)
31 | Clc1ccc(-c2csc(N/N=C/c3nc4ccccc4n3C3CC3)n2)cc1 | 98.9%
32 | COc1ccc(-c2ccc3c4c(cccc24)C(=O)N(N2C(=O)c4cccc5cccc(c45)C2=O)C3=O)cc1 | 98.8%
33 | Cc1cc(C(=O)Nc2ccc(SC#N)cc2)c(C)o1 | 103%
34 | O=C(O)c1ccc(-n2cc(CNc3ccc(Cl)cc3)c(-c3ccc(F)cc3)n2)cc1 | 98.1%
35 | Cc1cn(-c2cc(NC(=O)c3cncc(C#Cc4cnc5ccc(OCCCS(C)(=O)=O)nn45)c3)cc(C(F)(F)F)c2)cn1 | 34.7%
36 | Nc1nc(-c2cccc([N+](=O)[O-])c2)c(N=Nc2cccc(Cl)c2)s1 | 53.3%
37 | COc1ccc(-c2nn(-c3ccccc3)cc2/C=C/C(=O)c2ccc(NC(=O)CCCCCCC(=O)NO)cc2)cc1 | 104%
38 | O=C1Nc2ccc(Cl)cc2/C1=C/c1ccc(OCc2ccc(Br)cc2F)cc1 | 104%
39 | O=C(CCCCCCN1CC(=O)N2[C@@H](c3cccc(Cl)c3)c3[nH]c4ccccc4c3C[C@H]2C1=O)NO | 31.2%
40 | CS(=O)(=O)c1ccc(-c2nn(-c3ccccc3)cc2/C=N/NC(=O)c2ccncc2)cc1 | 85.4%
41 | CN1CCN(Cc2ccc(NC(=O)c3cncc(C#Cc4cnc5ccc(NC6CCOCC6)nn45)c3)cc2C(F)(F)F)CC1 | -70.2% (active)
42 | CC(=O)c1ccc(NC(=O)COc2ccc(C3SCC(=O)N3c3ccc(Br)cc3)cc2)cc1 (configuration not stated) | 102%
